Assay results as given in PubChem BioAssay (Tox21).
Several values for one entry are separate records, joined by “and”; a condition that tells them apart may be missing. Equal entries are not always repeated. Records with an inconclusive call do not appear. A structure can be active in one record and inactive in another. Activity calls are given as the source filed them. Unless noted, the call rests on the fitted dose curve; in most records, active means well fitted curve in the direction sought with a large enough effect in the repeat runs; inconclusive means weak or mixed curves; inactive means no such curve, though single readings can be large; an effect the other way counts as inactive or inconclusive.

Assays:
[1] = qHTS assay to identify small molecule agonists of the RXR signaling pathway - cell viability counter screen (AID 1159529); further: nearly all actives have a fitted effect of over 50% in size; further: potency means the concentration at half of the fitted maximal effect
Procedure, shortened: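 Cell viability is measured by CellTiter-Glo luminescence, 30 min at room temperature, in wells already read for beta-lactamase. Engineered HEK 293T cells (RXR-alpha-UAS-bla) are dosed 16 hr at 37 C. Tetraoctyl ammonium bromide serves as positive control.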

[2] = qHTS assay to identify small molecule antagonists of the retinoid acid receptor (RAR) signaling pathway - cell viability counter screen (AID 1159551); further: nearly all actives have a fitted effect of over 35% in size
Procedure, shortened: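 Seed C3RL4 cells; next day add compound, then retinol to 1 uM final; incubate 6 h at 37 C; add CellTiter-Glo; read luminescence after 30 min at RT.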

[3] = qHTS assay to identify small molecule antagonists of the retinoic acid receptor (RAR) signaling pathway (AID 1159552; further: nearly all actives have a fitted effect of over 50% in size; further: potency means the concentration at half of the fitted maximal effect)
Procedure, shortened: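 Quantitative HTS in C3RL4 RARE-luciferase reporter cells. Compounds were added with 1 uM (final) retinol; luminescence was read after 6 hr.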

[4] = qHTS assay to identify small molecule agonists of the retinoic acid receptor (RAR) signaling pathway (AID 1159553); conditions: C3RL4 RARE luciferase reporter, agonist, 6 h
Procedure, shortened: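 Activation of retinol signaling was monitored via a RARE luciferase reporter in C3RL4 cells. After 6 hr compound treatment at 37 C, detection reagent was added for 30 min at room temperature before luminescence reading.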

[5] = target: Luciferin 4-monooxygenase (Photinus pyralis) (UniProt P08659); experiment: qHTS assay to identify small molecule inhibitors of firefly luciferase (AID 1224835); further: nearly all actives have a fitted effect of over 25% in size; further: potency means the concentration at half of the fitted maximal effect
Procedure, shortened: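 Biochemical qHTS: compounds run as interplate titrations against purified firefly enzyme, with D-luciferin and ATP each at its KM concentration. Light output recorded by CCD imaging.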

[6] = qHTS assay to identify small molecule agonists of the constitutive androstane receptor (CAR) signaling pathway - cell viability counter screen (AID 1224836); further: nearly all actives have a fitted effect of over 45% in size
Procedure, shortened: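 Counter screen multiplexed with the CAR reporter readout: HepG2 cells co-transfected with hCAR and the CYP2B6-2.2kb construct receive a 15-concentration compound series and 0.75 uM PK11195 (final), then CellTiter-Fluor fluorescence is read after 23 h.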

[7] = qHTS assay to identify small molecule antagonists of the constitutive androstane receptor (CAR) signaling pathway - cell viability counter screen (AID 1224837); further: nearly all actives have a fitted effect of over 45% in size
Procedure, shortened: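 Using CellTiter-Fluor, viability is scored in HepG2 cells stably carrying hCAR and a 2.2kb CYP2B6 reporter after 23 hr compound exposure across 15 concentrations, with CITCO present at 50 nM.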

[8] = target: Nuclear receptor subfamily 1 group I member 3 (Homo sapiens) (UniProt Q14994); experiment: qHTS assay to identify small molecule antagonists of the constitutive androstane receptor (CAR) signaling pathway (AID 1224838);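 further: HepG2 cells stably expressing hCAR with CYP2B6 luciferase reporter stimulated by CITCO; nearly all actives have a fitted effect of over 40% in size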
Procedure, shortened: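 Reporter luminescence was quantified after 24 h exposure of hCAR/CYP2B6-2.2kb double-stable HepG2 cells to compounds at 15 concentrations in the presence of 50 nM CITCO final.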

[9] = qHTS assay to identify small molecule antagonists of the estrogen related receptor signaling pathway with the pleiotropic PPARgamma coactivator (PGC) from Tox21 10K library - cell viability counter screen (AID 1224840; active means well fitted cell-killing curve with a large enough effect in the repeat runs, not every such curve was filed as active; further: nearly all actives have a fitted effect of over 40% in size)
Procedure, shortened: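 Here the PGC/ERR cells serve as a cytotoxicity control: they are exposed to compounds for 17.5 hours at 37 C, and live-cell signal is quantified using CellTiter-Fluor fluorescence.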

[10] = target: Thyrotropin receptor (Homo sapiens) (UniProt P16473); experiment: qHTS assay to identify small molecule agonists of the thyroid stimulating hormone receptor (TSHR) signaling pathway (AID 1224843; calls by dose curve; further: nearly all actives have a fitted effect of over 45% in size; further: potency means the concentration at half of the fitted maximal effect)
Procedure, shortened: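 TSHR-HEK293 cells in agonist mode, 30 min room-temperature step, then cAMP measured by competitive HTRF (cAMP-d2 with anti-cAMP cryptate) after 1 h at room temperature. Tested at 15 concentrations in triplicate.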

[11] = qHTS assay to identify small molecule agonists of the hypoxia (HIF-1) signaling pathway - cell viability counter screen (AID 1224844; calls by dose curve; further: nearly all actives have a fitted effect of over 50% in size; further: potency means the concentration at half of the fitted maximal effect)
Procedure, shortened: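 Multiplexed with the HRE beta-lactamase assay, this viability read used CellTiter-Glo luminescence (30 min, RT) on HRE-bla ME-180 cells treated 17 hrs with compounds in 0.5% dialyzed FBS medium.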

[12] = target: Nuclear receptor subfamily 1 group I member 3 (Homo sapiens) (UniProt Q14994); experiment: qHTS assay to identify small molecule agonists of the constitutive androstane receptor (CAR) signaling pathway (AID 1224839); further: nearly all actives have a fitted effect of over 15% in size
Procedure, shortened: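 A 15-concentration quantitative screen uses HepG2 cells co-transfected stably with human CAR and CYP2B6-2.2kb reporter. Treatment lasts 24 h with 0.75 uM PK11195 final present; ONE-Glo luminescence is the signal.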

[13] = qHTS assay to identify small molecule antagonists of the estrogen related receptor signaling pathway with the pleiotropic PPARgamma coactivator (PGC) from Tox21 10K library (AID 1224841; call rule not given here; further: actives are mostly falling curves and most rising ones were filed inactive; nearly all actives have a fitted effect of over 50% in size; further: potency means the concentration at half of the fitted maximal effect)
Procedure, shortened: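 Each well held 2,000 PGC/ERR cells, pre-incubated six hours (37 C, 5% CO2). Test substances in DMSO were added by pin tool and left for 18 h at 37 C before luciferase detection by One-Glo.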

[14] = qHTS assay to identify small molecule agonists of the estrogen related receptor signaling pathway with the pleiotropic PPARgamma coactivator (PGC) from Tox21 10K library (AID 1224842); further: nearly all actives have a fitted effect of over 15% in size
Procedure, shortened: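 PGC/ERR reporter cell line, 2,000 cells per well, incubated 6 h at 37 C before 23 nL compound in DMSO was added. After 18 h at 37 C, One-Glo luminescence read following 30 min at room temperature.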

[15] = qHTS assay to identify small molecule antagonists of the estrogen related receptor (ERR) signaling pathway - cell viability counter screen (AID 1224818);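 further: viability measured after 17.5 h of compound exposure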
Procedure, shortened: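 In the same ERR cell assay, compound-treated wells (17.5 h, 37 C) were multiplexed with a fluorogenic viability reagent, CellTiter-Fluor, read after 30 min to flag cytotoxic substances.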

[16] = qHTS assay to identify small molecule agonists of the estrogen related receptor (ERR) signaling pathway (AID 1224820)
Procedure, shortened: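 ERR reporter cell line (from NTP), 2,000 cells/well, incubated 6 h before compound addition, then 18 h at 37 C. Luminescence measured 30 min after One-Glo reagent at room temperature.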

[17] = tested on: estrogen-related receptor alpha (ERRalpha) with PGC-1alpha coactivator, human; experiment: qHTS assay to identify small molecule antagonists of the estrogen related receptor signaling pathway with the pleiotropic PPARgamma coactivator (PGC) (AID 1224821; calls by dose curve)
Procedure, shortened: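 PGC/ERR reporter cell line, plated 6 h before compound addition, then exposed 18 h at 37 °C. Luciferase activity read by luminescence 30 min after One-Glo addition; decrease indicates antagonism.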

[18] = qHTS assay to identify small molecule agonists of the estrogen related receptor signaling pathway with the pleiotropic PPARgamma coactivator (PGC) (AID 1224823)
Procedure, shortened: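 PGC/ERR reporter cells seeded 6 h, then exposed to compounds (23 nL in DMSO) for 18 h at 37 C. One-Glo luciferase luminescence read after 30 min at room temperature.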

[19] = activation: at 73.3 µM (top of the series) unless noted
On the % scale 0 is the no-effect control and ±100 the full control effect.

Sequence of Thyrotropin receptor (Homo sapiens) (P16473 whole entry, looked up): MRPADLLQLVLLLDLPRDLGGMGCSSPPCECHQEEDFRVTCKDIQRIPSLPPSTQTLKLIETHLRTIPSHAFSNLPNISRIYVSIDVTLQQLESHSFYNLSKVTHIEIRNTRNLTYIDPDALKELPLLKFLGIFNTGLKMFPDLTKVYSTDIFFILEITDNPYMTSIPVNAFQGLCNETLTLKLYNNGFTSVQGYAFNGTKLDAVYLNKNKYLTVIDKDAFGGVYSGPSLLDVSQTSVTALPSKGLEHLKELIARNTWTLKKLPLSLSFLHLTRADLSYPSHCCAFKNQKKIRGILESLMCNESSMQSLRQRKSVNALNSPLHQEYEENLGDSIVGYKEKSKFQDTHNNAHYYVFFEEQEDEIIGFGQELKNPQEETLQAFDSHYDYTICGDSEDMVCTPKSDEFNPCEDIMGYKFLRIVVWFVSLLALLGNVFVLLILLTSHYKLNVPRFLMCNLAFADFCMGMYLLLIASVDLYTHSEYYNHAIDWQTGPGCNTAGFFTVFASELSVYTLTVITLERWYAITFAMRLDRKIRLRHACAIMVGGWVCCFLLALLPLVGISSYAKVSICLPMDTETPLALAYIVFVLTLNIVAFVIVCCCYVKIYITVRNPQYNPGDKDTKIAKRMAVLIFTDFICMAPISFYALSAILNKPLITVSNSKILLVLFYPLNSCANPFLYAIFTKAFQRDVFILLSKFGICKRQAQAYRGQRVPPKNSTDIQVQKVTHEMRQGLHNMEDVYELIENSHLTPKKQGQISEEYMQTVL
Sequence of Nuclear receptor subfamily 1 group I member 3 (Homo sapiens) (Q14994 whole entry, looked up): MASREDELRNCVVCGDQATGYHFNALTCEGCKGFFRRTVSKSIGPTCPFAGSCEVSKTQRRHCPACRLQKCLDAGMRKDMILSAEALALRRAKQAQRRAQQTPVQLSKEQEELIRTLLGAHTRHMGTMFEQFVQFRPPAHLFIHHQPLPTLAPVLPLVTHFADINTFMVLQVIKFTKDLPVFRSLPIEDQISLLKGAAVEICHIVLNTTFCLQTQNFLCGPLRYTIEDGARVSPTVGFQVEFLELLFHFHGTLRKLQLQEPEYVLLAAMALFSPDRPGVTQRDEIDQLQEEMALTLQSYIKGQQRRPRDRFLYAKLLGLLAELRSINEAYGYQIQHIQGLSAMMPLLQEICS
Sequence of Luciferin 4-monooxygenase (Photinus pyralis) (P08659 whole entry, looked up): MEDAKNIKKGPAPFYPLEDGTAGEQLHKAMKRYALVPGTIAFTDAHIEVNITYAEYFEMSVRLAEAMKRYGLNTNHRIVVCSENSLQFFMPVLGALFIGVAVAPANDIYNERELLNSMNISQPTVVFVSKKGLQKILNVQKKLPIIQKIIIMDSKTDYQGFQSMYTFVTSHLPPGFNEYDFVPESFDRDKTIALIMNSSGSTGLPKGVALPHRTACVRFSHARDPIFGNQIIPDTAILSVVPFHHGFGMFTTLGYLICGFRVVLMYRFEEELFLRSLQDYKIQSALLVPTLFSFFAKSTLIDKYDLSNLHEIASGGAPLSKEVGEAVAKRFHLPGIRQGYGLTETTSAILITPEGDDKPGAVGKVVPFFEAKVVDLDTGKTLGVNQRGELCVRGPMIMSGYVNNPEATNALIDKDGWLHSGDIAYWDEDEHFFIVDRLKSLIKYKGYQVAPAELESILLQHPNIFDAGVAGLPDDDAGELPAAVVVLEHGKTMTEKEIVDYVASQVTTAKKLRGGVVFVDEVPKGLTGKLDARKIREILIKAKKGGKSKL

Cc1ccc(C(C)(C)C)cc1
active: activation [4, 19] 0.0823% [at 94.8 µM]
inactive: Potency [1] | Potency [2] | Potency [3] | activation ([4]; at 73.3 µM (top of the series)) -0.68% | Potency [5] | Potency [6] | Potency [7] | Potency [8] | Potency [9] | Potency [10] | Potency [11]

C=CCOC(=O)C(=C)C
inactive: Potency [1] | Potency [2] | Potency [3] | Potency [4, 19] | Potency [5] | Potency [6] | Potency [7] | Potency [8] | Potency [12] | Potency [9] | Potency [13] | Potency [14] | Potency [10] | Potency [11]

CC1(C)NC(=O)N(c2ccc([N+](=O)[O-])c(C(F)(F)F)c2)C1=O
inactive: Potency [1] | Potency [2] | Potency [3] | Potency [4, 19] | outcome [15] | outcome [16] | outcome [17] | outcome [18] | Potency [5] | Potency [6] | Potency [7] | Potency [8] | Potency [9] | Potency [13] | Potency [14] | Potency [10] | Potency [11]

CCCCCCCCCCCCCO
inactive: Potency [1] | Potency [2] | Potency [3] | Potency [4, 19] | Potency [6] | Potency [7] | Potency [8] | Potency [9] | Potency [13] | Potency [14] | Potency [11]
active: Potency [5] 82.5 µM

O=Cc1ccccc1C=O
inactive: Potency [1] | Potency [2] | Potency [4, 19] | Potency [5] | Potency [9] | Potency [11]
30.6 µM (active) and inactive: Potency [3]
38.6 µM (active) and inactive: Potency [10]

O=C(O)CCCC(=O)O
inactive: Potency [1] | Potency [2] | Potency [3] | Potency [4, 19] | Potency [5] | Potency [6] | Potency [7] | Potency [8] | Potency [9] | Potency [10] | Potency [11]

Nc1ccc(N)c(Cl)c1
inactive: Potency [2] | Potency [3] | Potency [4, 19] | Potency [5] | Potency [6] | Potency [7] | Potency [8] | Potency [11]
active: Potency [1] 24.5 µM and 49 µM

C1CN(SSN2CCOCC2)CCO1
active: Potency [1] 54.4 µM | Potency [3] 53.9 µM | Potency [13] 53.9 µM | Potency [11] 54.4 µM
inactive: Potency [2] | Potency [4, 19] | Potency [5] | Potency [6] | Potency [14] | Potency [10]

CC(C)[N+](C)(CCOC(=O)C1c2ccccc2Oc2ccccc21)C(C)C
inactive: Potency [1] | Potency [2] | Potency [4, 19] | outcome [15] | Potency [5] | Potency [6] | Potency [7] | Potency [9] | Potency [10] | Potency [11]
